Inconclusive results are not listed. Active and inactive are the calls of the source. Calls come from the whole dose curve; as a rule, active = well fitted curve in the direction sought with a large enough effect; inconclusive = small, poorly fitted or top-dose-only effect, or another doubt; inactive = no such curve, though single readings can be large; an effect the other way counts as inactive or inconclusive.

Seven compounds from PubChem BioAssay (NCATS) can be followed below.

The nature of experiment [1]: qHTS of pediatric cancer cell lines to identify multiple opportunities for drug repurposing: Primary screen for SJ-GBM2 cells (AID 1347091). The gist of the method: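 Viability measured as metabolically active cells via CellTiter-Glo luminescence following 48 hours of compound exposure, 11-point dilutions in confirmatory testing. 500-1,000 cells/well plated 5 hours before dosing; controls were DMSO and 2.3 µM bortezomib.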
In general terms: In qHTS, concentration-response curves come from the screen itself.

The nature of experiment [2]: qHTS of pediatric cancer cell lines to identify multiple opportunities for drug repurposing: Primary screen for BT-37 cells (AID 1347094). Note: series mostly up to about 57 µM. The gist of the method:
(§1)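 Viability was measured as metabolically active cells after 48 hours of treatment, read by CellTiter-Glo luminescence. Compounds were tested at multiple final concentrations, giving concentration-response curves.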

Experiment [3] in a line: qHTS of pediatric cancer cell lines to identify multiple opportunities for drug repurposing: Primary screen for U-2 OS cells (AID 1347096). Note: nearly all actives have a fitted effect of over 50% in size. The gist of the method:
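Viability after 48 h compound treatment at 37C, 500-1,000 cells/well, read as ATP luminescence with CellTiter-Glo. Primary screens used 11-point (MIPE, 0.78 nM-46 µM) or 8-point (NPC, 0.59 nM-46 µM) final concentrations; follow-up screens used 11-point dilutions.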

Experiment [4] can be described thus: qHTS of pediatric cancer cell lines to identify multiple opportunities for drug repurposing: Primary screen for Saos-2 cells (AID 1347097). Note: nearly all actives have a fitted effect of over 40% in size. An outline of the steps: as §1
Experiment [5] can be described thus: qHTS of pediatric cancer cell lines to identify multiple opportunities for drug repurposing: Primary screen for SK-N-SH cells (AID 1347098). Note: nearly all actives have a fitted effect of over 65% in size. Note: potency is the fitted concentration of half-maximal effect. An outline of the steps: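 Cells (500-1,000/well) rested 5 h, then received compounds for 48 h; metabolically active cells were measured by CellTiter-Glo luminescence. Final concentrations spanned up to 46 µM (MIPE, 11-point) or 0.59 nM-46 µM (NPC, 8-point) in primary screens, 11-point in follow-ups.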

The nature of experiment [6]: qHTS of pediatric cancer cell lines to identify multiple opportunities for drug repurposing: Primary screen for A673 cells (AID 1347092). Note: nearly all actives have a fitted effect of over 45% in size. Note: potency is the fitted concentration of half-maximal effect. The gist of the method: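 A673 cells (500-1,000 cells/well in growth media) were pre-incubated 5 h at 37 degrees C, then exposed to compounds for 48 h. Viability was read as CellTiter-Glo luminescence; concentration-response curves came directly from the primary screen.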

Experiment [7] can be described thus: qHTS of pediatric cancer cell lines to identify multiple opportunities for drug repurposing: Primary screen for NB-EBc1 cells (AID 1347095). The gist of the method: as §1
Experiment [8] is described as follows: qHTS of pediatric cancer cell lines to identify multiple opportunities for drug repurposing: Primary screen for SK-N-MC cells (AID 1347093). Note: series mostly up to about 46 µM. The gist of the method: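 Metabolically active cells were quantified by ATP-dependent luminescence (CellTiter-Glo, 15 min at room temperature) following 48 h treatment. Cells had been plated at 500-1,000 per well and settled for 5 h beforehand.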

Experiment [9] in a line: qHTS of pediatric cancer cell lines to identify multiple opportunities for drug repurposing: Primary screen for NB1643 cells (AID 1347099). Note: nearly all actives have a fitted effect of over 50% in size. The gist of the method: as §1

For `CN1CCC(=C2c3ccccc3CC(=O)c3sccc32)CC1`, the Potency result in [1], in experiment [2], in [3] and in experiment [4] was “inactive” each time. The Potency in [5] is 24.1 µM (active).
As to `COc1ccccc1OCC(O)CN1CCN(CC(=O)Nc2c(C)cccc2C)CC1` (stereo not given), the Potency entry in [1], in [6], in [2] and in experiment [3] was “inactive” in each case.
Turning to `COc1cc2nc(N3CCN(C(=O)C4COc5ccccc5O4)CC3)nc(N)c2cc1OC` (stereo not given), the Potency was 18.7 µM (active) in [6] and 19.2 µM (active) in experiment [5]. Besides, the Potency entry in [7] and in [3] was “inactive” each time.
With `CN1CCC(=C2c3ccccc3C=Cc3ccccc32)CC1`, the Potency result in experiment [1], in experiment [7] and in experiment [3] was “inactive” in each case. The Potency in experiment [6] was 18.7 µM (active).
As for `CN1C(C(=O)Nc2ccccn2)=C(O)c2ccccc2S1(=O)=O`, the Potency result in experiment [1], in experiment [6] and in experiment [3] was “inactive” throughout.
`CC(C)NCC(O)c1ccc(O)c(O)c1` (stereo not given): the Potency in [6] is 1.18 µM (active). The Potency entry in experiment [3] and in experiment [5] was “inactive” in each case.
Turning to `O=C(CCCN1CCC(O)(c2ccc(Cl)cc2)CC1)c1ccc(F)cc1`, the Potency result in experiment [6], in [8], in [2], in experiment [7], in [3] and in experiment [4] was “inactive” each time. The Potency result in experiment [9] is “inactive”.
